The results in this text go back to PubChem BioAssay (Tox21).

Molecules are shown by their SMILES. A number with no mark means an inactive call. Results filed as inconclusive are left out. Active and inactive are the calls of the source. Unless noted, the call rests on the fitted dose curve.

Assay [1] in a line: Nuclear factor erythroid 2-related factor 2/antioxidant responsive element (Nrf2/ARE) small molecule agonists: qHTS cell viability counter screen in human keratinocytes (AID 1919968; active means well fitted curve in the direction sought with a large enough effect in the repeat runs; an effect the other way counts as inactive or inconclusive; further: nearly all actives have a fitted effect of over 55% in size; further: potency means the concentration at half of the fitted maximal effect). Put shortly: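 CellTiter-Fluor fluorescence, read 1 h after reagent, gave viability in the same wells as the ARE-luciferase assay. KeratinoSens cells (1,500/well) had 23 h compound exposure at 37 C/5% CO2 following 5 h plating.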
On the technique in general: Quantitative high-throughput screening tests each substance at several concentrations.

Assay [2] can be described thus: Nuclear factor erythroid 2-related factor 2/antioxidant responsive element (Nrf2/ARE) small molecule agonists: luciferase reporter gene qHTS assay in human keratinocytes (AID 1919969). Further: nearly all actives have a fitted effect of over 35% in size. Further: potency means the concentration at half of the fitted maximal effect. A general note: A reporter such as luciferase makes a cellular process visible.
Assay [3] has as its target Gonadotropin-releasing hormone receptor (Homo sapiens) (UniProt P30968). Description: Human gonadotropin-releasing hormone receptor (GnRHR) small molecule agonists, calcium flux assay in GnRHR-HEK293 cells (AID 1920063). Further: nearly all actives have a fitted effect of over 35% in size. Further: potency means the concentration at half of the fitted maximal effect. Put shortly: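 Agonist mode: compounds at 15 concentrations, in triplicate, went onto calcium dye-loaded GnRHR-HEK293 cells. Intracellular calcium was then followed as 480/540 nm fluorescence at 1 s intervals over 3 min.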

Assay [4] can be described thus: G protein-coupled receptor (GPCR) small molecule agonists, calcium flux assay: HEK293 wild type cell line counter screen (AID 1920065). Put shortly: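 Calcium flux counter screen: compound added in agonist mode at 15 concentrations in triplicate to dye-loaded parental HEK293 cells. Fluorescence (480/540) read kinetically for 3 min; ATP served as positive control.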
In general terms: A change in cytosolic calcium serves as a functional read-out for many receptors and channels.

Assay [5] is described as follows: p53 small molecule agonists, cell-based qHTS assay with human liver microsomes: qHTS cell viability counter screen (AID 1963579). Further: nearly all actives have a fitted effect of over 45% in size. Further: potency means the concentration at half of the fitted maximal effect. Put shortly:
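Metabolically activated exposure: compounds, human liver microsomes and NADPH (0.5 mg/mL final apiece) were added to p53RE-bla cells seeded 5 h earlier, left 16 h at 37 C, and then assessed for viability by CellTiter-Glo luminescence.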

Assay [6] can be described thus: p53 small molecule agonists, cell-based qHTS assay with rat liver microsomes: qHTS cell viability counter screen (AID 1963580). Further: nearly all actives have a fitted effect of over 45% in size. Put shortly: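 After the beta-lactamase ratio was read, CellTiter-Glo was added to the same wells and luminescence measured at 30 min; cells had been treated 16 h at 37 C with compounds, rat liver microsomes and NADPH (0.5 mg/mL final each).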

A short description of assay [7]: p53 small molecule agonists, cell-based qHTS assay: qHTS cell viability counter screen (AID 1963581). Further: nearly all actives have a fitted effect of over 45% in size. Further: potency means the concentration at half of the fitted maximal effect. Put shortly: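 Counter screen read by CellTiter-Glo luminescence (ATP content, 30 min at room temperature), run in the same wells as the beta-lactamase reporter read. HCT-116 p53RE-bla cells saw compounds for 16 h at 37 C.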
For assay [8], the target named is Beta-2 adrenergic receptor (Homo sapiens) (UniProt P07550). The assay can be described thus: Adrenergic beta2 receptor (ADRB2) small molecule antagonists, cell-based qHTS assay (AID 1963592). Further: nearly all actives have a fitted effect of over 50% in size. Further: potency means the concentration at half of the fitted maximal effect. Put shortly: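 Assay format: CHO-ADRB2 cells, 18-20hr seeding at 37C/5% CO2, then compound plus 1nM isoproterenol agonist mix for 0.5hr RT. Homogeneous time-resolved fluorescence cAMP detection after 1hr, expressed as 665/615 nm ratio.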
Chain of Beta-2 adrenergic receptor (Homo sapiens) (P07550 whole entry, looked up): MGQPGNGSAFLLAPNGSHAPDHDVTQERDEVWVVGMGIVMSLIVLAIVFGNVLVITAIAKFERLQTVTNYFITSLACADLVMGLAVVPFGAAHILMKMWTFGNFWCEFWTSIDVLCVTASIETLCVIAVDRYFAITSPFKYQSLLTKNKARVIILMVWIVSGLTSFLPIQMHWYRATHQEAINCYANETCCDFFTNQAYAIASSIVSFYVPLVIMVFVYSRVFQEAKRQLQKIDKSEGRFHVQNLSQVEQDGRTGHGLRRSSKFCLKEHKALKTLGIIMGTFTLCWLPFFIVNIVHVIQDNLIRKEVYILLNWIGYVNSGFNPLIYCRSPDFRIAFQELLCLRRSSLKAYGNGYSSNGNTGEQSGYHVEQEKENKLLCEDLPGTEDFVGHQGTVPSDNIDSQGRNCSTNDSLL

In assay [9] the target is D(2) dopamine receptor (Homo sapiens) (UniProt P14416). Description: Dopamine D2 receptor (DRD2) small molecule agonists, cell-based qHTS assay (AID 1963594). Further: nearly all actives have a fitted effect of over 35% in size. Put shortly: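 HEK293 cells stably expressing human DRD2, pre-treated with PDE inhibitor Ro20-1724 (0.1 mM final) and compound 10 min at room temperature, then stimulated with NKH477 (200nM […]) for 30 min. cAMP read by HTRF (665/620 nm).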
Chain of D(2) dopamine receptor (Homo sapiens) (P14416 whole entry, looked up): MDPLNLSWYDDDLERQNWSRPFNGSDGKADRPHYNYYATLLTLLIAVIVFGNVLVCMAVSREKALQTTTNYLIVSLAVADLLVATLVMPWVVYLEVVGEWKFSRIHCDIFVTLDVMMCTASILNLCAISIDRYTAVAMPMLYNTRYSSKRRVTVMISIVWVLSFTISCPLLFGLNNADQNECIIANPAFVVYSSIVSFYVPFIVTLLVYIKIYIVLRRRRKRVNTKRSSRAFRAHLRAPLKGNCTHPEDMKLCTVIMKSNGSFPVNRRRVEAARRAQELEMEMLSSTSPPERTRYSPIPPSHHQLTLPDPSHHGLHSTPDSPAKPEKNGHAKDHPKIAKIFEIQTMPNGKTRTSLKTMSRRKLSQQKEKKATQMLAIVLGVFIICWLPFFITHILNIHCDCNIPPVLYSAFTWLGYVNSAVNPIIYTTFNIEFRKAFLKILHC

Assay [10] has the same target. The assay can be described thus: Dopamine D2 receptor (DRD2) small molecule antagonists, cell-based qHTS assay (AID 1963595; active means well fitted inhibition curve with a large enough effect in the signal ratio in the repeat runs, with a control signal flat; the % refers to the signal ratio). Put shortly: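 DRD2-HEK293; 0.1 mM Ro20-1724; cpd 10 min RT; NKH477 200 nM + quinpirole 12 nM, 30 min RT; HTRF cAMP (cAMP-d2/anti-cAMP cryptate), 665/620 nm ratio after 1 h.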
Assay [11] deals with 5-hydroxytryptamine receptor 2A (Homo sapiens) (UniProt P28223). The assay can be described thus: 5-hydroxytryptamine receptor 2A (HTR2A) small molecule antagonists, cell-based qHTS assay (AID 1963586). Further: nearly all actives have a fitted effect of over 45% in size. Put shortly:
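CHO cells stably expressing human HTR2A were plated for 18 h at 37 C, then loaded with calcium dye for 1 h. Compounds were preincubated 5 min at room temperature before DOI (4 nM solution) was added. Kinetic fluorescence was read for 3 min.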

For assay [12] the target is unchanged. Description: 5-hydroxytryptamine receptor 2A (HTR2A) small molecule agonists, cell-based qHTS assay (AID 1963587). Further: nearly all actives have a fitted effect of over 30% in size. Further: potency means the concentration at half of the fitted maximal effect. Put shortly: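 CHO cells stably expressing human HTR2A, plated 18 h, loaded with calcium dye 1 h at 37 C. Agonist mode: compounds added and intracellular calcium fluorescence recorded kinetically for 2 min at 1 sec intervals.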
The target in assay [13] is Muscarinic acetylcholine receptor M1 (Homo sapiens) (UniProt P11229). Description: Cholinergic receptor muscarinic 1 (CHRM1) small molecule antagonists, cell-based qHTS assay (AID 1963588). Further: nearly all actives have a fitted effect of over 40% in size. Further: potency means the concentration at half of the fitted maximal effect. Put shortly:
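Compounds were tested at 15 concentrations in three independent runs. Dye-loaded CHRM1-CHO cells were exposed 5 min at room temperature before stimulation by acetylcholine added at 50nM. Intracellular calcium was read kinetically on FDSS for 3 min.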

Assay [14] addresses KiSS-1 receptor (Homo sapiens) (UniProt Q969F8). Description: Human kisspeptin (KISS1R) small molecule agonists, calcium flux assay in KISS1R-HEK293 cells (AID 1920064; active means well fitted curve in the direction sought with a large enough effect in the repeat runs; an effect the other way counts as inactive or inconclusive). Put shortly:
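Agonist mode: intracellular calcium rise tracked at 1 s intervals over 3 min (480/540 nm) immediately after compound addition to dye-loaded KISS1R-HEK293 stable cells. Each compound tested at 15 concentrations in triplicate.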

Assay [15] is described as follows: p53 small molecule agonists, cell-based qHTS assay with rat liver microsomes (AID 1963578). Put shortly: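 Agonist mode in p53RE-bla reporter cells, with compounds co-incubated 16 h at 37 C alongside 0.5 mg/mL rat liver microsomes and 0.5 mg/mL NADPH (final), followed by a 2 h LiveBLAzer detection step.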
A short description of assay [16]: p53 small molecule agonists, cell-based qHTS assay (AID 1963582; active means well fitted activation curve with a large enough effect in the signal ratio in the repeat runs, not every such curve was filed as active; the % refers to the signal ratio). Put shortly: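 Read-out is beta-lactamase FRET fluorescence after 2 h at room temperature with LiveBLAzer B/G substrate. p53 response element-bla cells were treated 16 h at 37 C with compounds in DMSO, added 5 h after seeding.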
Assay [17] in a line: cAMP Responsive Elements (CRE) small molecule agonists, cell-based qHTS assay (AID 1963590). Put shortly: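 Agonist mode: compound added to CRE-bla HEK 293T cells (2,000/well, 18 h after plating) for 3 h at 37 C/5% CO2. Reporter activity detected via FRET beta-lactamase substrate, 2 h room-temperature loading.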
Assay [18] can be described thus: cAMP Responsive Elements (CRE) small molecule antagonists, cell-based qHTS assay (AID 1963591; active means well fitted inhibition curve with a large enough effect in the signal ratio in the repeat runs, not every such curve was filed as active; the % refers to the signal ratio). Put shortly: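 Antagonist mode: compounds are added alongside the adenylyl cyclase activator NKH477 (0.25 uM final) to CRE-bla HEK293T cells for 3 h. LiveBLAzer FRET substrate, 2 h at room temperature, reports bla expression.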
For assay [19], the target named is Beta-2 adrenergic receptor (Homo sapiens) (UniProt P07550). The assay can be described thus: Adrenergic beta2 receptor (ADRB2) small molecule agonists, cell-based qHTS assay (AID 1963593).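 Further: CHO cells stably overexpressing human ADRB2.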 Put shortly: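 CHO cells stably over-expressing ADRB2 were plated overnight at 37C, then dosed with compounds plus a stimulation mix containing 100uM IBMX and 25uM Ro-20-1724 for 0.5hr at room temperature. cAMP was measured by HTRF competition, 1hr.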

Assay [20] deals with Muscarinic acetylcholine receptor M1 (Homo sapiens) (UniProt P11229). The assay can be described thus: Cholinergic receptor muscarinic 1 (CHRM1) small molecule agonists, cell-based qHTS assay (AID 1963589). Further: nearly all actives have a fitted effect of over 35% in size. Put shortly: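 Agonist-mode calcium-flux screen: compounds at 15 concentrations, three independent runs, were pin-transferred onto dye-loaded human CHRM1-CHO cells. Fluorescence was then recorded kinetically every second over minutes.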
Chain of Muscarinic acetylcholine receptor M1 (Homo sapiens) (P11229 whole entry, looked up): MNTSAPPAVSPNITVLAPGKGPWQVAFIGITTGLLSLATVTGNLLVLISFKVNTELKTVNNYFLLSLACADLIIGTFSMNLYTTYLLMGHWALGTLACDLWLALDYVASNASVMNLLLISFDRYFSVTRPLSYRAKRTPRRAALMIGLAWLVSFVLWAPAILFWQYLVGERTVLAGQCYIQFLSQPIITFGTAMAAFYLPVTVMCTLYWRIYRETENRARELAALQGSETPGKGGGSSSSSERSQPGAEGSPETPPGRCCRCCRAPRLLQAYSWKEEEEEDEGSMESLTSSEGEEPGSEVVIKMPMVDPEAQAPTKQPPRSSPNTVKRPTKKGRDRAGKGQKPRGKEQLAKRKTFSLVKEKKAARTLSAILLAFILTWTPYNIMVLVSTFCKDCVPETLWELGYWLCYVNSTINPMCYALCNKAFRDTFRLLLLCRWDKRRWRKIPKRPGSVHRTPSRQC

Chain of 5-hydroxytryptamine receptor 2A (Homo sapiens) (P28223 whole entry, looked up): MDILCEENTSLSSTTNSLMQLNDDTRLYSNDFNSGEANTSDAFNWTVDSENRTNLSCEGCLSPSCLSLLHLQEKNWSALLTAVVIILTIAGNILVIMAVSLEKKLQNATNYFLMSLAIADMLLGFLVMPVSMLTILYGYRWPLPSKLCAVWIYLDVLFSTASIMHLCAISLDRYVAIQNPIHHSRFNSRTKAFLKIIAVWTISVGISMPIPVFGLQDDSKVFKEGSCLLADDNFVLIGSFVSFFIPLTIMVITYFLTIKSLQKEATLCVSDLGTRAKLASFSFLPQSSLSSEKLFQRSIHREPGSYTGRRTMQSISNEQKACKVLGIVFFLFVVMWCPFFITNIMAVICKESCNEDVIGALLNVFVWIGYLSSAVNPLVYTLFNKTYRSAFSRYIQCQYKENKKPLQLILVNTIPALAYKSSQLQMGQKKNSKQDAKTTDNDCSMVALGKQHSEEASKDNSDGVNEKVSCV
Chain of Gonadotropin-releasing hormone receptor (Homo sapiens) (P30968 whole entry, looked up): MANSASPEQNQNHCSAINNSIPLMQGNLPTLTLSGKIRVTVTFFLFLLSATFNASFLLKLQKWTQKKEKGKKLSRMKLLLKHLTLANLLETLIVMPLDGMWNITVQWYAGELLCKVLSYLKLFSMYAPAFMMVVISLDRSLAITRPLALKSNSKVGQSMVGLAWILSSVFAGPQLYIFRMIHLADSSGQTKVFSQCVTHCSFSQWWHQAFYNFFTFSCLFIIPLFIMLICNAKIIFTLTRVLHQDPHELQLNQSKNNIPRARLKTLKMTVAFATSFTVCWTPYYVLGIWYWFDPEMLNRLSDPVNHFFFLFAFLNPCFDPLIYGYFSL
Chain of KiSS-1 receptor (Homo sapiens) (Q969F8 whole entry, looked up): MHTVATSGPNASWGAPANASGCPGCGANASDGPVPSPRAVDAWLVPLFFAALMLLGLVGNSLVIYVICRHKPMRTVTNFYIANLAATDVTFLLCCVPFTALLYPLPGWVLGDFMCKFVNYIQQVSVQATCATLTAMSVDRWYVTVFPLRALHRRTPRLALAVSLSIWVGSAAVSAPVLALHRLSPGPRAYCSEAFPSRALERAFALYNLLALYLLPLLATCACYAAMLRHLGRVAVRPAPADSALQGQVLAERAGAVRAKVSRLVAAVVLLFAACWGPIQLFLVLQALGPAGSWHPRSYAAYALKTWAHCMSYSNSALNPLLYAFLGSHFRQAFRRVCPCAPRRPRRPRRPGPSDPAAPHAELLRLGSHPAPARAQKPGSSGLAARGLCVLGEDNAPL

Turning to `Cc1cc(C(C#N)c2ccc(Cl)cc2)c(Cl)cc1NC(=O)c1cc(I)cc(I)c1O` (stereo unspecified), the results for the Potency in assay [1] and in [7] were 29.8 µM (active) and 5.61 µM (active), respectively. In addition, the Potency entry in assay [2], in assay [3], in assay [4], in assay [5], in assay [6] and in assay [8] was “inactive” in each case. Further, the Potency result in assay [9] and in assay [10] was “inactive” in each case.

`COc1cc(/C=C/C(=O)CC(=O)/C=C/c2ccc(O)c(OC)c2)ccc1O`: the Potency in assay [1] is 48.9 µM (active); in assay [2] it was 15.4 µM (active); in assay [3] it was 39.2 µM (active); in assay [5], 16.3 µM (active); in [7], 46.1 µM (active); in assay [12], 22 µM (active). Further, the Potency result in [11], in [13], in assay [8] and in assay [9] was “inactive” each time.

Take `CCCCCCCCCOC(=O)CCCCC(=O)OCCCCCCC`: the Potency entry in [1], in assay [2], in assay [14], in assay [4], in assay [15] and in assay [5] was “inactive” throughout. Further, the Potency result in [6], in assay [7], in assay [16], in assay [11], in [17] and in [18] was “inactive” in each case. Further, the Potency entry in [19], in assay [9] and in assay [10] was “inactive” in each case. The Potency in assay [8] is 15.4 µM (active).

`CC1CC(OC(=O)C(O)c2ccccc2)CC(C)(C)N1C` (stereo unspecified): the Potency entry in assay [1], in [2], in assay [3], in [4], in assay [5] and in assay [6] was “inactive” each time. The Potency entry in [7], in assay [12], in assay [20], in assay [17], in assay [18] and in [8] was “inactive” throughout. The Potency entry in [19], in [9] and in assay [10] was “inactive” in each case. Moreover, the Potency in assay [13] is 410 nM (active).

Turning to `C[C@H](CCC(=O)O)[C@H]1CC[C@H]2[C@@H]3CC[C@@H]4C[C@H](O)CC[C@]4(C)[C@H]3C[C@H](O)[C@]12C`, the Potency result in assay [1], in assay [2], in assay [14], in assay [4], in assay [15] and in [5] was “inactive” throughout. Further, the Potency result in [6], in assay [7], in assay [16], in assay [11], in assay [12] and in assay [8] was “inactive” each time. In addition, the Potency entry in assay [9] and in assay [10] was “inactive” in each case.

As for `CC(C)N(c1ccccc1)C(C)C`, the Potency result in [1], in [2], in assay [3], in assay [4], in assay [5] and in assay [6] was “inactive” throughout. For the same compound, the Potency result in assay [11], in assay [12], in [13], in assay [17], in assay [18] and in assay [8] was “inactive” each time. Further, the Potency result in assay [9] and in [10] was “inactive” each time.

With `Nc1ccn([C@@H]2O[C@H](CO)[C@@H](O)C2O)c(=O)n1` (stereo partly specified), the Potency result in [1], in [2], in assay [3], in [4], in assay [5] and in assay [7] was “inactive” in each case. Moreover, the Potency entry in assay [17], in [18], in assay [8], in assay [9] and in assay [10] was “inactive” each time.
